The full data set covers some 8,800 targets. This sample favours those with a hit. About 0.5% of all pairs of compound and target were hits. A number with no mark means an inactive call.
Compound: COC(=O)N[C@@H](C)CNc1nccc(-c2cn(C(C)C)nc2-c2cc(Cl)cc(NS(C)(=O)=O)c2F)n1 [encorafenib]
Assay: log2 fold change, soluble protein after heating vs DMSO (PISA); higher = thermal stabilisation; K562 lysate, 10 uM; active = over 0.2 and 3.5 SD of the protein, either way, in both replicates (recomputed)
In short: (§1)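 Dounce homogenisation of K562 pellets in PBS pH 7.4 with 1 mM MgCl2 produced a crude extract, used at 1 mg/mL protein. Exposure to 10 μM compound lasted 30 min, and aliquots were then heated for 3 min across 48°C-58°C, pooled and brought to 0.5% NP-40 at 4°C. The supernatant after 21,000xg for 90 min was quantified by TMTpro 16plex LC-MS/MS with channel sums equalised. Duplicate values are given as log-two fold change in thermal stability relative to solvent controls.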

Chain of UniProt Q8TDX7 (Q8TDX7 whole entry, looked up): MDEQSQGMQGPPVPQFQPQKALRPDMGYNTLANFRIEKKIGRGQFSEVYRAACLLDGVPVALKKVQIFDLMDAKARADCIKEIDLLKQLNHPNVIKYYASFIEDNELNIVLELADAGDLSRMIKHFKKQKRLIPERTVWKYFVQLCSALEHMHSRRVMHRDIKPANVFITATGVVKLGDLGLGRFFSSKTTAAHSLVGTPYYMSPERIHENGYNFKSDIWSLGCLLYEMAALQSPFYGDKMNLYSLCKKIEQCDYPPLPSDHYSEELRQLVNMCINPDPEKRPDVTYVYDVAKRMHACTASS
Chain of UniProt Q13469 (Q13469 whole entry, looked up): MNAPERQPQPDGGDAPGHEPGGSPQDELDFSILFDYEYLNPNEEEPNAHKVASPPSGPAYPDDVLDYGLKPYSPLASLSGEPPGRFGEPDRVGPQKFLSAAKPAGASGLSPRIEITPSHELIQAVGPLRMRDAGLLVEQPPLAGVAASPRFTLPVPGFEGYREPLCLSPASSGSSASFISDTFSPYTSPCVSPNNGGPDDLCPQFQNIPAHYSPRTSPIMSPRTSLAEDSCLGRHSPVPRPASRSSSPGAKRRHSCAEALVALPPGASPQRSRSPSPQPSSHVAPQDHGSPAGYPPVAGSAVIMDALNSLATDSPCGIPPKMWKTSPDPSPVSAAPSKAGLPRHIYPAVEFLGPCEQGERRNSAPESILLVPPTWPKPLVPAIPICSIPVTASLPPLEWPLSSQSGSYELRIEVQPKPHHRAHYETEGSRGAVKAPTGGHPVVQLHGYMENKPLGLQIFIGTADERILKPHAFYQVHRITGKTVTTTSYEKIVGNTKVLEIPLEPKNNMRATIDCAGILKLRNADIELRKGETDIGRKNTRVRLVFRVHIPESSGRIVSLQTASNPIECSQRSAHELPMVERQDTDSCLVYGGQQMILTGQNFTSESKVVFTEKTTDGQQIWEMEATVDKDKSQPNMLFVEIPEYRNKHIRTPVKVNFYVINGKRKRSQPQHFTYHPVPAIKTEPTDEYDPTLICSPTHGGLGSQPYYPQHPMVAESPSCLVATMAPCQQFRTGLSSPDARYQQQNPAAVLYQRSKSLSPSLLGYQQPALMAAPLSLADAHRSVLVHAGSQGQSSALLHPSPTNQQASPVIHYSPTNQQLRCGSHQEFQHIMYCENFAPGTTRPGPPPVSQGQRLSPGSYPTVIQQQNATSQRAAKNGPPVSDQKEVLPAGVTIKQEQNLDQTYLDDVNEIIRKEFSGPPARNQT
Chain of UniProt O95644 (O95644 whole entry, looked up): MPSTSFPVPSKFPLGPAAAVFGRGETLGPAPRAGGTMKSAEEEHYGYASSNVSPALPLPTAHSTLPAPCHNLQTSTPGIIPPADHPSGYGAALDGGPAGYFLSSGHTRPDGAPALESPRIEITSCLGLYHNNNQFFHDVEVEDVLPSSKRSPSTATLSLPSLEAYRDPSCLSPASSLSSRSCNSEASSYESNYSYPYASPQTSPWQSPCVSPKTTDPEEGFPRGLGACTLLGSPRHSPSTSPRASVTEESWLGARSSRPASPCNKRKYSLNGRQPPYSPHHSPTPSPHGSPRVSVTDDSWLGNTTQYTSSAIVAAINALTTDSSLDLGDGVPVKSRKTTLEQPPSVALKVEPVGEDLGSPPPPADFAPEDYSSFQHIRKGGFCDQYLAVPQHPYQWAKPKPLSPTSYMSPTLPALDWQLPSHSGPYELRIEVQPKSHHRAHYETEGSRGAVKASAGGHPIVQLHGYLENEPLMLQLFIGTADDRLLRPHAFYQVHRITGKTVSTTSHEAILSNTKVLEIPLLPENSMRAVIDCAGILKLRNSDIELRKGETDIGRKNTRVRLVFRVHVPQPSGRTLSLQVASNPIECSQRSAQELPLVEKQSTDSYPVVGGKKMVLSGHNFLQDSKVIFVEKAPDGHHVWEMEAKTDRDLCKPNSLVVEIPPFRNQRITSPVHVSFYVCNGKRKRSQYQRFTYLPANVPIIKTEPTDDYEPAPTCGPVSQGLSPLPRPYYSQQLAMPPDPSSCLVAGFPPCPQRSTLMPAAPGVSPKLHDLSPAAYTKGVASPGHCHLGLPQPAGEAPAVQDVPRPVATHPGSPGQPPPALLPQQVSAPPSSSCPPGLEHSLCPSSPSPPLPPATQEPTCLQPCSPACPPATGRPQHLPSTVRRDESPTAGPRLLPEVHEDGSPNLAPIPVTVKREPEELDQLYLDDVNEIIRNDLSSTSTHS
Chain of UniProt Q9Y5A7 (Q9Y5A7 whole entry, looked up): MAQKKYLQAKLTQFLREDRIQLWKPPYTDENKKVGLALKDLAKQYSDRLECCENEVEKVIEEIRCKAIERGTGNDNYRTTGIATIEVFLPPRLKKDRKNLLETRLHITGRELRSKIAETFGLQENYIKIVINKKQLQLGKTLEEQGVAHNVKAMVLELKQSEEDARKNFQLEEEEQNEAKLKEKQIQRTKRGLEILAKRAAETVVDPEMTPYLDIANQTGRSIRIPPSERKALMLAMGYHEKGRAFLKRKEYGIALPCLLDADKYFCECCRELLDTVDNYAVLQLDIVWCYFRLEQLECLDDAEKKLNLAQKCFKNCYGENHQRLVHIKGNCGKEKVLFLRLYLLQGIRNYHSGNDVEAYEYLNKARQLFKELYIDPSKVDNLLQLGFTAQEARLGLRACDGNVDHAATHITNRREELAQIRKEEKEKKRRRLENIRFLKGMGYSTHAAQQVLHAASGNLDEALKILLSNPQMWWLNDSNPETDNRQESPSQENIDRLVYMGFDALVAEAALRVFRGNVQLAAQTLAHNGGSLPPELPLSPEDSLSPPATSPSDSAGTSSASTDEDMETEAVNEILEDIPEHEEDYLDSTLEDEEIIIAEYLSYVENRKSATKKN
Chain of UniProt Q9UDX5 (Q9UDX5 whole entry, looked up): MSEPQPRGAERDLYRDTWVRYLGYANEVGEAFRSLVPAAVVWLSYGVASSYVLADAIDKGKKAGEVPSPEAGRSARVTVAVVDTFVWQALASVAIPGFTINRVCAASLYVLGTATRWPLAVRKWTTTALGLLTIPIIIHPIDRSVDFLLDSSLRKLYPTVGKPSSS
Chain of UniProt Q9Y6C9 (Q9Y6C9 whole entry, looked up): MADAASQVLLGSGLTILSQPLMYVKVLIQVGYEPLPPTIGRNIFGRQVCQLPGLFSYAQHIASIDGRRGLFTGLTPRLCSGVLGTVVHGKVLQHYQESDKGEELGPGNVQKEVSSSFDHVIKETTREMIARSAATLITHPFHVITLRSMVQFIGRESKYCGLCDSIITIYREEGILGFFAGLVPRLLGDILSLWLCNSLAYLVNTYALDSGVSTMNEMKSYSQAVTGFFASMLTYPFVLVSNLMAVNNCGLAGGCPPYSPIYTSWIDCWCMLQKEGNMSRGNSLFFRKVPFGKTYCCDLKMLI
Chain of UniProt Q13153 (Q13153 whole entry, looked up): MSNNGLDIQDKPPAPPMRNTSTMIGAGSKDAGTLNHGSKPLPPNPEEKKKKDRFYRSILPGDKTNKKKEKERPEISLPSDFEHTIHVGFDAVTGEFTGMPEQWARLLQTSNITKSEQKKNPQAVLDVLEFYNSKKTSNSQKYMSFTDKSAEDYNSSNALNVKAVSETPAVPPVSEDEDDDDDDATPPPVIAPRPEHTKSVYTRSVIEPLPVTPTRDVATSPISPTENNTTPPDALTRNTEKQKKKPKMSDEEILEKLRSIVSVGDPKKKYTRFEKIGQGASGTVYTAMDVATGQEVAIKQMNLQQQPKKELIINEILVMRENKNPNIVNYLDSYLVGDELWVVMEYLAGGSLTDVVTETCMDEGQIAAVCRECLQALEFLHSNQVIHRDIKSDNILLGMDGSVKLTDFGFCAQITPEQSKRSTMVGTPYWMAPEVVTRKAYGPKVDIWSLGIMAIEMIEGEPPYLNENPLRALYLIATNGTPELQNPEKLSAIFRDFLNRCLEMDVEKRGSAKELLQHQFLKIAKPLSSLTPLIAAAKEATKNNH
Chain of UniProt Q9Y314 (Q9Y314 whole entry, looked up): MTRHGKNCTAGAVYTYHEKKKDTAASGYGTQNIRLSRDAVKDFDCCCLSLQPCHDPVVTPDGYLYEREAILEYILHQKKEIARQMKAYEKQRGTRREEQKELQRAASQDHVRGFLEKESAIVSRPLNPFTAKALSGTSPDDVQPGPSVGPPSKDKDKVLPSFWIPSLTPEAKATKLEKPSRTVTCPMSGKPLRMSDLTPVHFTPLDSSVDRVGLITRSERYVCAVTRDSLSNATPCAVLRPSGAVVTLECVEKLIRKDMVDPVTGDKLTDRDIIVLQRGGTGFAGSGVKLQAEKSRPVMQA
Chain of UniProt Q147X3 (Q147X3 whole entry, looked up): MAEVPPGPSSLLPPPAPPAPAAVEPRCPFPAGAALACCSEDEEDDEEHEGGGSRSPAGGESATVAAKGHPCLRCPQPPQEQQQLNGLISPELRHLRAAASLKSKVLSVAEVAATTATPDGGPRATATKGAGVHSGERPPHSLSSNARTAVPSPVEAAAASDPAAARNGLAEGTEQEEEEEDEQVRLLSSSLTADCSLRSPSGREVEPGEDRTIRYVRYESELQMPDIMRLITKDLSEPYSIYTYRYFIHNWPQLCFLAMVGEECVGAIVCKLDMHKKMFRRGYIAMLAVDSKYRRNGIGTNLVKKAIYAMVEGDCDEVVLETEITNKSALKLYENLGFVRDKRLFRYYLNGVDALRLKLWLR
Chain of UniProt P18440 (P18440 whole entry, looked up): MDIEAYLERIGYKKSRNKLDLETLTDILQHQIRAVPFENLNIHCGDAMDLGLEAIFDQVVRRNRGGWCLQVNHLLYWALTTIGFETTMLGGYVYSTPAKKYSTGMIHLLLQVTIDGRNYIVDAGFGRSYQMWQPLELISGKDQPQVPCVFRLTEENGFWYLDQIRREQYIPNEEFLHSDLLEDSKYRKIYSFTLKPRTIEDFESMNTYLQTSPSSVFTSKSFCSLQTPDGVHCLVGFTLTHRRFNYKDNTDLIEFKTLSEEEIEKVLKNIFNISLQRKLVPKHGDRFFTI
Chain of UniProt Q9Y530 (Q9Y530 whole entry, looked up): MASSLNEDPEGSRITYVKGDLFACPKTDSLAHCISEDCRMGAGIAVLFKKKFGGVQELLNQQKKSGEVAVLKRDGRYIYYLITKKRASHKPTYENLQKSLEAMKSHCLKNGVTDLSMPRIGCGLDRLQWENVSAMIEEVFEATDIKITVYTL

Target | log2 fold change
NUB1 (UniProt Q9Y5A7) | 0.022
NAA30 (UniProt Q147X3) | -0.032
NUDT5 (UniProt Q9UKK9) | 0.034
NOSIP (UniProt Q9Y314) | 0.014
MTFP1 (UniProt Q9UDX5) | -0.037
NFATC1 (UniProt O95644) | -0.071
MYOM1 (UniProt P52179) | 0.065
MTCH2 (UniProt Q9Y6C9) | -0.01
PAK1 (UniProt Q13153) | -0.012
NFATC2 (UniProt Q13469) | 0.004
NOC2L (UniProt Q9Y3T9) | 0.048
NEK7 (UniProt Q8TDX7) | 0

Compound: COC(=O)[C@H](CCSC)NC(=O)C1=C(C=C(C=C1)NC[C@H](CS)N)C2=CC=CC=C2
Assay: as above
In short: as §1

Target | log2 fold change
ORC2 (UniProt Q13416) | 0.094
NIPSNAP3A (UniProt Q9UFN0) | -0.022
N6AMT1 (UniProt Q9Y5N5) | 0.069
OTUD7B (UniProt Q6GQQ9) | 0.049
MSH2 (UniProt P43246) | 0.061
MRPL53 (UniProt Q96EL3) | -0.226 (active)
NFKBIE (UniProt O00221) | -0.14
NCAPH2 (UniProt Q6IBW4) | -0.039
MRPS18A isoform 2 (UniProt Q9NVS2) | -0.037
NOB1 (UniProt Q9ULX3) | 0.037
NCAPG2 (UniProt Q86XI2) | -0.018
NUMB (UniProt P49757) | 0.013
OARD1 (UniProt Q9Y530) | 0.018
NF1 (UniProt P21359) | -0.267
NTMT1 (UniProt Q9BV86) | 0.166
MYD88 isoform 6 (UniProt Q99836) | -0.003
NUSAP1 (UniProt Q9BXS6) | -0.028
MVB12A (UniProt Q96EY5) | -0.012

Target | log2 fold change
NAT1 (UniProt P18440) | 0.006
MSH3 (UniProt P20585) | -0.013
NCK1 (UniProt P16333) | -0.068
NGLY1 (UniProt Q96IV0) | 0.111
NOA1 (UniProt Q8NC60) | -0.023
NUB1 (UniProt Q9Y5A7) | 0.038
NAA30 (UniProt Q147X3) | 0.008
NUDT5 (UniProt Q9UKK9) | 0.006
NOSIP (UniProt Q9Y314) | 0.02
MTFP1 (UniProt Q9UDX5) | 0.102
NFATC1 (UniProt O95644) | 0.048
MYOM1 (UniProt P52179) | -0.011
MTCH2 (UniProt Q9Y6C9) | 0.043
PAK1 (UniProt Q13153) | 0.023
NFATC2 (UniProt Q13469) | 0.1
NOC2L (UniProt Q9Y3T9) | -0.02
NEK7 (UniProt Q8TDX7) | 0.003

Source: the supplement of paper PMC10849652
